Bioassay records deposited in PubChem BioAssay by National Center for Advancing Translational Sciences (NCATS).
ELG1 DNA repair: qHTS screen for small molecules that inhibit ELG1-dependent DNA repair in human embryonic kidney (HEK293T) cells expressing luciferase-tagged ELG1. HEK293T ELG1-luciferase reporter, luminescence, 16 h; DNA damage induced by 5-fluorouridine. Potency, µM (highest dose often 46.1 µM), for the others: at the top dose activity change, negative = inhibition, usual class: inhibitors. hit rate 2.3% among 330,000. AID 504467, 2011; note: potency is the fitted concentration of half-maximal effect; nearly all actives have a fitted effect of over 55% in size
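Step one: seed 2,000 cells per well. Step two: pin-transfer compound or DMSO alongside 5-fluorouridine. Step three: incubate 16 hr, 37 °C, 5% CO2. Step four: add ONE-Glo, wait 30 min, read luminescence.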
TDP1 cell noCPT: qHTS for Inhibitors of human tyrosyl-DNA phosphodiesterase 1 (TDP1): qHTS in cells in absence of CPT. Potency, µM (top dose mostly 46.2 µM), for the others: at the top dose activity change, negative = growth inhibition, hits mostly inhibitors. DT40 Tdp1-/- hTDP1 cells, no CPT, ATP luminescence, 48 h. hit rate 15% among 420,000; note: potency is the fitted concentration of half-maximal effect; nearly all actives have a fitted effect of over 55% in size
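Cells were dispensed at 400 per well, compounds added by pin tool, plates incubated ≥48 hr at 37 °C, then CellTiter-Glo added for 30 min at room temperature before luminescence reading. Line: DT40 Tdp1-/- complemented with hTDP1; camptothecin omitted.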
IL-1B inflam inh: qHTS for Inhibitors of Inflammasome Signaling: IL-1-beta AlphaLISA Primary Screen; THP-1 LPS/ATP IL-1B secretion, AlphaLISA, 16 h; hits give low values; activity change, % at 57.5 µM; hit rate 4.7% among 360,000; AID 743279, 2014; in the data active = activity change below about -50%; inconclusive = mostly about -30% to -49%
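THP-1 cells pretreated 1 hr with compounds (up to 57.5 uM final), then stimulated with LPS (250 ng/mL final) plus ATP (1.25 mM final); secreted IL-1B measured by AlphaLISA after 16 hr, decreased signal indicating inhibition.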
RORgamma inh: qHTS for inhibitors of ROR gamma transcriptional activity; Potency, µM (highest dose often 53.6 µM), without a hit: at the top dose activity change, negative = inhibition, actives largely listed as inhibitors; hit rate 5.4% among 310,000; Drosophila S2 Gal4-RORgamma UAS-luciferase reporter, 20 h; note: potency is the fitted concentration of half-maximal effect; nearly all actives have a fitted effect of over 60% in size
Target sequence (P51450 whole entry, looked up, the tested form may be a part): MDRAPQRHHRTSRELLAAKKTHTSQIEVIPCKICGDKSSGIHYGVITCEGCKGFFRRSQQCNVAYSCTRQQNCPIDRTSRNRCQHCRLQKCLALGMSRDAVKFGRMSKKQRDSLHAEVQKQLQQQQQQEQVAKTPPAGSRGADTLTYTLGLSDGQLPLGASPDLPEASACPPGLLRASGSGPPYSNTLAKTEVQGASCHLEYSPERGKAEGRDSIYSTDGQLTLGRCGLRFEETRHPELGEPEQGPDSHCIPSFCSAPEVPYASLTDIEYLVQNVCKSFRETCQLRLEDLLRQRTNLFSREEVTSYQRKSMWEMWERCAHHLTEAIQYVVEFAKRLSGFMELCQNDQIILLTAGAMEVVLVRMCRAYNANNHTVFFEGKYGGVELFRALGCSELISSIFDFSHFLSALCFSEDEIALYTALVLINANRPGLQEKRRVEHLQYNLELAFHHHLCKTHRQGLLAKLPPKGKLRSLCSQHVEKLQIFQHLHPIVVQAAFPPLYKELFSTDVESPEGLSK
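A Gal4/UAS one-hybrid system in insect cells: metallothionein-promoter Gal4–ROR gamma fusion plus Photinus luciferase reporter. Copper sulfate 700 uM final, 20 hr ambient incubation, luminescent detection after 10 min with reagent.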
VP16 counter: VP16 counterscreen qHTS for inhibitors of ROR gamma transcriptional activity | Drosophila S2 Gal4-VP16 UAS-luciferase, luminescence, 20 h | Potency, µM (titrated, usually from 53.6 µM), for inactives: at the top dose activity, negative = inhibition, actives largely listed as inhibitors | hit rate 3.5% among 310,000;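 note: Gal4-VP16 expression switched on by copper sulfate through the metallothionein promoter; potency is the fitted concentration of half-maximal effect; nearly all actives have a fitted effect of over 50% in size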
DT40 TDP1 CPT: qHTS for Inhibitors of human tyrosyl-DNA phosphodiesterase 1 (TDP1): qHTS in cells in presence of CPT; Potency, µM (top dose mostly 46.2 µM), without a hit: at the top dose activity change, negative = growth inhibition, actives largely listed as inhibitors; hit rate 12% among 420,000; chicken DT40 Tdp1-/-;hTDP1 cells + 20 nM CPT, ATP luminescence, 48 h; AID 686979, 2013; note: potency is the fitted concentration of half-maximal effect; nearly all actives have a fitted effect of over 55% in size
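Chicken DT40 Tdp1-/- cells complemented with human TDP1, 400 cells/well, exposed to compounds plus 20 nM camptothecin for at least 48 h at 37 C; viability read as ATP content by CellTiter-Glo luminescence.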
* = called active by the depositor; i = inactive; ? = inconclusive; / = no result shown; ! = repeats disagree; [ ] = another dose, or the depositor's remark. Sampled rows, rich in hits. Any-hit rate of the full collection: about 21%. Unless noted, calls come from the whole dose curve; as a rule, active = well fitted curve in the direction sought with a large enough effect; inconclusive = small, poorly fitted or top-dose-only effect, or another doubt; inactive = no such curve, though single readings can be large; an effect the other way counts as inactive or inconclusive. % is set by controls: 0 for no effect and ±100 for the full control effect.

SMILES	ELG1 DNA repair	TDP1 cell noCPT	IL-1B inflam inh	RORgamma inh	VP16 counter	DT40 TDP1 CPT
Cc1ccc(C(=O)Nc2ccc3nccnc3c2)cc1	?	16.4µM*	-28.0	-44.6%	?	?
NC(=O)c1nsc(C(=O)N(CC(=O)NC2CCCC2)c2cnc3ccccc3c2)c1N	-22.6%	/	/	1.1%	0.9%	/
O=C(CN1C(=O)NC2(CCOc3ccccc32)C1=O)NCCc1ccc(F)cc1 (stereo unspecified)	2.3%	14.2%	0.0	/	/	-11.3%
O=C(CSc1nnc(-c2cccs2)o1)Oc1ccc(Cl)cc1	/	-4.2%	/	/	/	-2.4%
CCc1nc(Sc2nc(C)cc(C)n2)c2oc3ccccc3c2n1	?	20.6µM*	-9.5	-19.0%	-9.3%	?
COc1ccc([C@@H]2CC(=O)[C@@H]3CN(S(=O)(=O)c4ccc(C)cc4)[C@H](c4cccc(Cl)c4)C[C@@H]3N2S(=O)(=O)c2ccccc2)cc1	/	-15.0%	5.3	/	/	-6.1%
COC(=O)N1C(=O)[C@](c2ccccc2)(C2CCCC2)N1C(=O)OC	?	?	-95.6*	?	?	?
Cc1ccccc1Nc1cccc2nonc12	3.7%	-24.7%	-51.8*	-44.1%	?	1.8%
COc1ccc(C(c2nnnn2C2CCCC2)N2CCN(C(=O)c3ccco3)CC2)cc1OC (stereo unspecified)	11.9%	-0.1%	42.8	5.7%	-10.8%	2.4%
CCOC(=O)c1c(-c2ccc(OC)cc2)csc1NC(=O)CCN1CCOCC1	?	18.4µM*	-9.9	-26.9%	-23.7%	?
CC(C)(C)OC(=O)C[C@@H]1C/C=C\C[C@@H](CC(=O)N[C@@H](CO)Cc2ccccc2)C(=O)NC[C@@H](c2ccccc2)OC1=O	7.3µM*	?	-2.9	/	/	23.1µM*
Cc1ccccc1OCC(=O)N/N=C/c1cccc2cccnc12	-23.5%	20.6µM*	i	11.2µM*	14.1µM*	?
CCC1CN(C(=O)N2CCC(C(=O)NCCc3ccc(C)cc3)CC2)c2ccccc2O1 (stereo unspecified)	/	20.6µM*	/	/	/	?
Cc1cc(C)cc(NC(=O)Nc2cccnc2)c1	19.7%	0.7%	-20.2	-2.6%	-5.4%	?
COc1cc(NC(=O)C2CC(c3ccc(Cl)cc3)=NO2)cc(OC)c1OC (stereo unspecified)	?	?	-17.1	19.1%	-2.0%	-25.7%
CCCCCCc1cc2cc(-c3nnc(-c4ccc(C)cc4)o3)c(=O)oc2cc1O	/	?	/	/	/	-17.3%
COc1cccc(Cn2c(=O)c(-c3cccs3)nc3cnc(OCc4ccccc4)nc32)c1	/	17.7%	/	-14.4%	-8.4%	-2.2%
CCc1ccc(NC2=NCC(c3ccccc3)S2)cc1 (stereo unspecified)	?	?	-6.3	8.91µM*	?	-24.1%
COc1cc(C2=NOC(C(=O)Nc3ccc(C)cc3)C2)cc(OC)c1OC (stereo unspecified)	?	11.2µM*	2.4	-14.8%	3.7%	12.6µM*
COc1ccc(OC)c(CCNC(=O)c2cnn(-c3ccccc3)c2-n2cccc2)c1	/	1.84µM*	/	/	/	23.1µM*
CC1=Cc2ccccc2C(C#N)N1C(=O)c1ccccc1 (stereo unspecified)	?	18.4µM*	22.7	?	12.6µM*	20.6µM*
COc1cc(OC)cc(-c2sc3ccccc3c(=O)c2I)c1	/	/	/	43.0%	-7.2%	/
O=C(C(=O)N1CCN(c2cccc(Cl)c2)CC1)N1CCCCC1	-10.7%	-20.8%	-5.4	19.2%	-6.6%	16.7%
O=C(CS(=O)(=O)c1ccccc1)Nc1ccc(Br)cn1	16.0%	-20.6%	-19.5	30.5%	1.6%	?
COc1cccc(-c2nc(N3CCCC3)c3ccccc3n2)c1O	?	11.6µM*	15.9	-1.1%	-13.6%	18.4µM*
SMILES	ELG1 DNA repair	TDP1 cell noCPT	IL-1B inflam inh	RORgamma inh	VP16 counter	DT40 TDP1 CPT
O=C(Nc1nnc(S(=O)(=O)N2CCN(c3ccc(F)cc3)CC2)s1)c1ccc(Cl)cc1	/	-23.5%	/	/	/	-28.6%
O=C(c1cn(-c2ccccc2)nc1-c1cccs1)N1CCN(c2ccccn2)CC1	?	20.6µM*	3.5	29.9%	2.4%	?
Cc1ccc(-c2noc(C3CCCN(C(=O)c4c(F)cccc4F)C3)n2)cc1 (stereo unspecified)	?	20.6µM*	-17.0	?	?	?
CCN(C(=O)c1nn(C)c2c1CSc1ccccc1-2)c1cccc(C)c1	/	20.6µM*	/	/	/	11.6µM*
Cc1nc(Nc2cccc(F)c2)c2oc3ccccc3c2n1	?	?	-6.0	33.0%	20.0%	?
O=C(CSc1nc2ccccc2n1Cc1ccccc1F)NCc1ccccc1	/	16.4µM*	/	/	/	?
CCCN1C(=O)SC(CC(=O)Nc2ccccc2C)C1=O (stereo unspecified)	?	?	32.4	?	-4.9%	?
c1ccc(Cc2c(C3CCCCC3)nc3c4ccccc4ccn23)cc1	/	11.6µM*	25.5	/	/	?
O=C(OCc1c(-c2ccccc2)ncc2ccccc12)c1cccs1	?	?	13.4	/	/	?
CCOC(=O)N1CCC(N2Cc3cccc(C(=O)NC(C)c4ccc5c(c4)OCCO5)c3C2=O)CC1 (stereo unspecified)	?	23.1µM*	-21.8	-7.1%	-5.3%	?
CC(Sc1nnc(N)s1)c1ccccc1Cl (stereo unspecified)	5.1%	-7.9%	54.1	-13.4%	11.3%	-28.5%
Cc1cc(OCC(=O)NCCCN2CCOCC2)c2c(C)cc(=O)oc2c1	11.2%	15.4%	-3.1	-4.4%	-9.2%	10.7%
O=S(=O)(c1cccc(C(F)(F)F)c1)N1CCN(C(=S)NCc2ccco2)CC1	-9.9%	?	-1.6	40.6%	-1.0%	-26.4%
CCC(=O)N1CCCC(C)(C(=O)Nc2ccc3oc(CC)nc3c2)C1 (stereo unspecified)	/	-1.6%	42.5	/	/	-6.8%
O=C(/C=C/c1ccccc1)c1ccc2c3c(cccc13)CC2	?	?	-98.9*	12.6µM*	15.8µM*	?
COc1ccc(-c2nc3n(n2)C(c2ccc(OC)c(OC)c2)C(C(=O)Nc2cccnc2)=C(C)N3)cc1 (stereo unspecified)	/	-4.1%	/	/	/	-11.5%
